{"source": "PubChem BioAssay (Tox21)", "note": "Inconclusive results are not listed. Where a call stands in place of a potency, no number is given. Calls of active or inactive are those of the source. The call rests on the fitted dose curve; in most records, active means well fitted cell-killing curve with a large enough effect in the repeat runs; inconclusive means weak or mixed curves, or effect the other way; inactive means flat fitted curve, though single readings scatter.", "data": [{"assay": "qHTS assay to identify small molecule antagonists of the androgen receptor (AR) signaling pathway using the MDA cell line - cell viability counter screen (AID 743041; further: nearly all actives have a fitted effect of over 45% in size)", "details": "MDA-kb2 viability, CellTiter-Fluor, 16 h, cells co-treated with R1881 androgen agonist; series mostly up to 70.3 µM", "text": "National Center for Advancing Translational Sciences [NCATS]\nNIH Chemical Genomics Center [NCGC]\nU.S. Environmental Protection Agency [EPA]\nNational Institutes of Environmental Health Sciences [NIEHS]\nNational Toxicology Program [NTP]\nU.S. Food and Drug Administration [FDA]\nAndrogen receptor (AR), a nuclear hormone receptor, plays a critical role in AR-dependent prostate cancer and other androgen related diseases. Endocrine disrupting chemicals (EDCs) and their interactions with steroid hormone receptors like AR may cause disruption of normal endocrine function as well as interfere with metabolic homeostasis, reproduction, developmental and behavioral functions. To identify the compounds that inhibit AR signaling, MDA-kb2 AR-luc cell line (from ATCC, deposited by Wilson et al.) was used to screen the Tox21 10K compound library. MDA-kb2 AR-luc cell line is human breast carcinoma cell line that was stably transfected with a luciferase reporter gene under control of the MMTV promoter containing response elements for both androgen receptor (AR) and glucocorticoid receptor (GR). The cytotoxicity of the Tox21 compound library against the MDA-kb2 AR-luc cell line was tested in parallel by measuring the cell viability using CellTiter-Fluor assay (Promega, Madison, WI) in the same wells.\nTox21 Assay Protocol Summary:\nMDA-kb2 AR-luc cells were dispensed at 3,000 cells/4 uL/well of culture medium into white wall/solid-bottom 1536-well plates using a Multidrop Combi (ThermoFisher Scientific, Waltham, MA) dispenser. After the assay plates were incubated at a 37C and 0% CO2 for 5 hr, 23 nL of compounds dissolved in DMSO, positive controls or DMSO only was transferred to the assay plate by a Pintool station (Kalypsys, San Diego, CA), followed by addition of 1 uL of agonist (R1881) in culture medium using a Bioraptr Flying Reagent Dispenser (FRD) workstation (Beckman Coulter, Indianapolis, IN, USA). The plates were incubated at a 37C and 0% CO2 for 16 h. After 15.5 h incubation, 1uL of CellTiter-Fluor reagent (Promega) was added using a Bioraptr FRD to each plate for measuring cytotoxicity. The fluorescence intensity was quantified on a ViewLux plate reader (PerkinElmer, Shelton, CT) following 30 min incubation at 37C and 0% CO2.", "values": [{"compound": "Cc1cc(C)n(CO)n1", "Potency": "inactive"}, {"compound": "Cc1ccc(NC(=O)c2ccc(CN3CCN(C)CC3)cc2)cc1Nc1nccc(-c2cccnc2)n1", "Potency": "inactive"}, {"compound": "CCCCCCCCC(=O)OCC(C)OC(=O)CCCCCCCC", "note": "(stereo not given)", "Potency": "inactive"}, {"compound": "CC(C)CCCCCOC(=O)CS", "Potency": "inactive"}, {"compound": "Clc1nc2ccccc2nc1Cl", "Potency": "inactive"}, {"compound": "CCc1c(C)[nH]c2c1C(=O)C(CN1CCOCC1)CC2", "note": "(stereo not given)", "Potency": "inactive"}, {"compound": "O=C(Nc1ccccc1)c1cc([N+](=O)[O-])ccc1Cl", "Potency": "inactive"}, {"compound": "CCCCCCCCCCCCN1CCOCC1", "Potency": "inactive"}, {"compound": "CC(C)NC(=O)c1ccccc1N", "Potency": "inactive"}, {"compound": "Sc1nc(S)nc(S)n1", "Potency": "inactive"}, {"compound": "CCOC(OCC)OCC", "Potency": "inactive"}, {"compound": "CCC(=O)O[C@@H]1C[C@H]2CC[C@]1(C)C2(C)C", "Potency": "inactive"}, {"compound": "C=CC(O)CCCCC", "note": "(stereo not given)", "Potency": "inactive"}, {"compound": "CCCCCCCCOCCCN", "Potency": "inactive"}, {"compound": "O=C(O)c1cccc(C(=O)O)c1C(=O)O", "Potency": "inactive"}, {"compound": "CC(=O)c1ccc(Cl)c(Cl)c1Cl", "Potency": "inactive"}, {"compound": "Cc1cccc(C)c1NC(=O)CN1CCCC1", "Potency": "inactive"}, {"compound": "FC(F)(Cl)C(F)(Cl)Cl", "Potency": "inactive"}, {"compound": "CC(O)CN", "note": "(stereo not given)", "Potency": "inactive"}, {"compound": "CNc1ccccc1", "Potency": "inactive"}, {"compound": "O=C(OC1C[C@H]2CC[C@@H](C1)[N+]21CCCC1)C(O)(c1ccccc1)c1ccccc1", "note": "(stereo not given in full)", "Potency": "inactive"}, {"compound": "CC(C)=CCC[C@H](C)CCO", "Potency": "inactive"}, {"compound": "CCCCCO", "Potency": "inactive"}, {"compound": "Nc1cccc2c(=O)[nH][nH]c(=O)c12", "Potency": "inactive"}, {"compound": "CCCc1ccc(OC)cc1", "Potency": "inactive"}, {"compound": "O=C1OC(=O)C2CC=CCC12", "note": "(stereo not given)", "Potency": "inactive"}, {"compound": "COc1cccc([C@H](O)C2CCN(CCc3ccc(F)cc3)CC2)c1OC", "Potency": "inactive"}, {"compound": "C=C[Si](OCC)(OCC)OCC", "Potency": "inactive"}, {"compound": "COc1cc(CNC(=O)CCCC/C=C/C(C)C)ccc1O", "Potency": "inactive"}, {"compound": "CCCCCCCCCC(C)C=O", "note": "(stereo not given)", "Potency": "inactive"}, {"compound": "CCCC(=O)OCc1ccccc1", "Potency": "inactive"}, {"compound": "COC(=O)/C=C/C(C)=C\\C=C\\C(C)=C\\C=C\\C=C(C)\\C=C\\C=C(C)\\C=C\\C(=O)O", "Potency": "inactive"}, {"compound": "O=C1CCCN1CCO", "Potency": "inactive"}, {"compound": "CC1(C)CC(O)CC(C)(C)N1[O]", "Potency": "inactive"}, {"compound": "C/C(=C(\\CCO)SS/C(CCO)=C(\\C)N(C=O)Cc1cnc(C)nc1N)N(C=O)Cc1cnc(C)nc1N", "Potency": "inactive"}, {"compound": "Cc1c(Nc2ncccc2C(=O)O)cccc1C(F)(F)F", "Potency": "inactive"}, {"compound": "O=C(O)CNc1ccccc1", "Potency": "inactive"}, {"compound": "CC(C)=CCCC(C)C=O", "note": "(stereo not given)", "Potency": "inactive"}, {"compound": "O=C(c1ccc(Cl)cc1)c1ccc(Cl)cc1", "Potency": "inactive"}, {"compound": "CCCCCCCCS", "Potency": "inactive"}]}]}
